The values that follow come from paper PMC11062922 (Nature Chemical Biology, 2023).

Read-outs that look alike come from different tables or passages of the source.

Set-up in all cases: species or system human, MV4-11 + K-562 + COLO205 + SK-N-BE2 + OVCAR-8
Experiment [1] has as its system ADCK1. Particulars: read-out: apparent Kd, n = 1.
The test system of experiment [2] is MARK2. Particulars: read-out: apparent Kd; compound concentrations:100 nM and 1000 nM (sheet 'Samples'); n = 1.
Experiment [3] relates to PHKG2. Particulars: read-out: apparent Kd, n = 1.
Experiment [4] relates to PRKAA2. Particulars: read-out: apparent Kd; compound concentrations:100 nM and 1000 nM (sheet 'Samples'); n = 1.
The subject of experiment [5] is STK3. Particulars: read-out: apparent Kd, n = 1.
For experiment [6], the system named is TNIK. The settings on record: read-out: apparent Kd, n = 1.
Experiment [7] has as its system CDK17. Particulars: read-out: apparent Kd, compound concentrations: 100 nM and 1000 nM (sheet 'Samples'), n = 1.
Experiment [8] deals with MAPK10. The settings on record: read-out: apparent Kd, n = 1.
Experiment [9] has as its system MAPK8. Particulars: read-out: apparent Kd, n = 1.
Experiment [10] deals with RIOK2. Particulars: read-out: apparent Kd; compound concentrations: 100 nM and 1000 nM (sheet 'Samples'), CATDS: 1.79748800643771E-2; n = 1.
Experiment [11] deals with STK16. Particulars: read-out: apparent Kd, n = 1.
For experiment [12], the system named is BUB1. The settings on record: read-out: apparent Kd; compound concentrations:100 nM and 1000 nM (sheet 'Samples'); n = 1.
For experiment [13], the system named is EPHA2. Particulars: read-out: apparent Kd; compound concentrations:100 nM and 1000 nM (sheet 'Samples'); n = 1.
In experiment [14] the test system is ROCK2. The settings on record: read-out: apparent Kd, compound concentrations: 100 nM and 1000 nM (sheet 'Samples'), n = 1.
The test system of experiment [15] is CSNK1A1. Particulars: read-out: apparent Kd, n = 1.
Experiment [16] relates to HCK. Particulars: read-out: apparent Kd; compound concentrations: 100 nM and 1000 nM (sheet 'Samples'), CATDS: 1.6731376225889199E-2; n = 1.
Experiment [17] concerns SRC. The settings on record: read-out: apparent Kd; compound concentrations: 100 nM and 1000 nM (sheet 'Samples'), CATDS: 1.60653948835471E-2; n = 1.
Experiment [18] has as its system YES1. Particulars: read-out: apparent Kd; compound concentrations: 100 nM and 1000 nM (sheet 'Samples'), CATDS: 1.8559890598855499E-2; n = 1.
The subject of experiment [19] is PRKX. Particulars: read-out: apparent Kd; compound concentrations: 100 nM and 1000 nM (sheet 'Samples'), CATDS: 4.4311971030028298E-2; n = 1.
Setting [20] is: compound concentrations:100 nM and 1000 nM (sheet 'Samples').

For `O=C(O)C(F)(F)F.O=c1[nH]ccc2nc(N[C@@H]3CCNC3)nc(Nc3cc(Cl)cc(Cl)c3)c12` [GSK2188764A], the potency estimated from few doses is 1680 nM in experiment [1] (setting [20]); 535 nM in [2]; 786 nM in [3] (setting [20]); 106 nM in experiment [4]; 847 nM in [5] (setting [20]); 1270 nM in [6] (setting [20]).

Regarding `COc1cc(Nc2nccc(-c3cnn4ncccc34)n2)cc(OC)c1` [GW801372X], the potency estimated from few doses in [7] (CATDS: 1.7691642172044799E-2) is 1920 nM; in [8] (compound concentrations: 100 nM and 1000 nM (sheet 'Samples'), CATDS: 2.5530057385415701E-2), 532 nM; in experiment [9] (compound concentrations: 100 nM and 1000 nM (sheet 'Samples'), CATDS: 2.2830325415810902E-2), 746 nM; in experiment [10], 1790 nM; in experiment [11] (compound concentrations: 100 nM and 1000 nM (sheet 'Samples'), CATDS: 1.87533606847229E-2) it was 1500 nM.

In the case of `CS(=O)(=O)CCn1c(=O)c(Oc2ccc(F)cc2F)cc2cnc(NC3CCOCC3)nc21` [RO5027956-000], the potency estimated from few doses was 1490 nM in experiment [12], 1060 nM in experiment [13], 127 nM in experiment [8] (setting [20]) and 1130 nM in experiment [9] (setting [20]).

For the compound `Cl.Cl.NC(CNC(=O)c1cc(Br)c(-c2ccnc3[nH]ccc23)s1)c1ccccc1.NC(CNC(=O)c1cc(Br)c(-c2ccnc3[nH]ccc23)s1)c1ccccc1` (stereo not drawn) [GSK1322949A], the potency estimated from few doses in [14] (CATDS: 0.12553300825941399) is 122 nM.

As for `CNCC#Cc1c(F)ccc2c1/C(=C/c1[nH]ccc1OC)C(=O)N2.Cl` [RO0281601-001], the potency estimated from few doses in experiment [7] (CATDS: 2.8122134627670499E-2) was 838 nM; in [11] (compound concentrations: 100 nM and 1000 nM (sheet 'Samples'), CATDS: 2.5135483463970699E-2), 1180 nM; in experiment [5] (compound concentrations: 100 nM and 1000 nM (sheet 'Samples'), CATDS: 2.2839730138462501E-2), 1650 nM; in [6] (compound concentrations: 100 nM and 1000 nM (sheet 'Samples'), CATDS: 2.1303462940689799E-2), 2180 nM.

With `Cc1cccc(Nc2nc(N[C@H]3CCNC3)ncc2C(N)=O)c1.Cl` [GSK2197149A], the potency estimated from few doses in [1] (setting [20]) is 1560 nM; in experiment [15] (setting [20]), 1560 nM; in experiment [6] (setting [20]), 1590 nM.

For the compound `CCn1c(-c2cccnc2O)nc2cnccc21` [SB-736715], the potency estimated from few doses in experiment [7] (CATDS: 1.55525424836102E-2) was 1200 nM; in experiment [15] (compound concentrations: 100 nM and 1000 nM (sheet 'Samples'), CATDS: 1.24384070369575E-2), 1990 nM; in experiment [16] it was 1040 nM; in [9] (compound concentrations: 100 nM and 1000 nM (sheet 'Samples'), CATDS: 1.2937412229939001E-2), 1800 nM; in [3] (compound concentrations: 100 nM and 1000 nM (sheet 'Samples'), CATDS: 1.25059866085428E-2) it was 1960 nM; in experiment [17], 1130 nM. The potency estimated from few doses is 1460 nM in experiment [11] (compound concentrations: 100 nM and 1000 nM (sheet 'Samples'), CATDS: 1.41773006803768E-2); 2360 nM in experiment [5] (compound concentrations: 100 nM and 1000 nM (sheet 'Samples'), CATDS: 1.16838495849846E-2); 859 nM in experiment [18].

With `Cc1cc(-c2ccnc(Nc3cccc(C#N)c3)n2)cc(C)c1O` [GSK1440913A], the potency estimated from few doses in experiment [1] (compound concentrations: 100 nM and 1000 nM (sheet 'Samples'), CATDS: 7.9755280277017199E-2) was 1350 nM; in experiment [8] (compound concentrations: 100 nM and 1000 nM (sheet 'Samples'), CATDS: 8.7033733779345604E-2), 990 nM.

In the case of `NCC(NC(=O)c1cc(-c2cn[nH]c2)c(-c2ccnc3[nH]ccc23)s1)c1ccccc1.NCC(NC(=O)c1cc(-c2cn[nH]c2)c(-c2ccnc3[nH]ccc23)s1)c1ccccc1.O=C(O)C(F)(F)F.O=C(O)C(F)(F)F` (stereo not drawn) [GSK1325775A], the potency estimated from few doses in experiment [15] (compound concentrations: 100 nM and 1000 nM (sheet 'Samples'), CATDS: 3.28567634973949E-2) was 1500 nM; in experiment [19], 641 nM; in experiment [14] (CATDS: 0.17011597804612999), 47.4 nM.

On to `CC(C)Oc1ccc2c(-c3ccnc(Nc4ccc(N5CCN(C)CC5)cc4)n3)cnn2n1` [GW696155X], for which the potency estimated from few doses was 44.9 nM in [1] (setting [20]); 853 nM in experiment [12]; 1250 nM in experiment [8] (setting [20]); 352 nM in experiment [9] (setting [20]); 39.2 nM in experiment [11] (setting [20]).
